# According to the supplement of paper PMC6279402:
# Where a name gives a salt, the structure may show the parent alone. ± gives the standard deviation of the averaged measurements.
# Tested on: A549
# Assay: relative viability (normalised to negative control = 1, bortezomib = 0) (fraction); higher = less cytotoxic
# Conditions: inflammatory serum-free RHB-A with cytokines + LPS, 5 d + 24 h CellTiter-Blue
# Experimental: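 A549 KRAS-mutant NSCLC cells, pre-treated 5 µM GSK126 or vehicle (DMSO), were seeded at 250 cells/well in 384-well plates in serum-free RHB-A medium with inflammatory cytokines/LPS and treated with Selleck kinase inhibitor and NCI oncology compounds at 30 or 300 nM in triplicate, refreshed at 48 h. Viability was read by CellTiter-Blue after 5 d plus 24 h and normalised per plate with cellHTS2 (mean of bortezomib positive control = 0, mean of negative control = 1).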
# [1] = compound 30 nM, GSK126 pretreatment: 5 uM GSK126
# [2] = compound 30 nM, GSK126 pretreatment: none (vehicle)
# [3] = compound 300 nM, GSK126 pretreatment: 5 uM GSK126
# [4] = compound 300 nM, GSK126 pretreatment: none (vehicle)
Structure (SMILES),relative viability [1],relative viability [2],relative viability [3],relative viability [4]
N[C@@H](Cc1ccc(N(CCCl)CCCl)cc1)C(=O)O [Melphalan],0.835 ± 0.054,0.819 ± 0.11,0.874 ± 0.13,0.876 ± 0.068
O=C(O)CCCc1ccc(N(CCCl)CCCl)cc1 [Chlorambucil],0.933 ± 0.1,0.844 ± 0.11,0.836 ± 0.13,0.845 ± 0.12
Cn1cc(C2=C(c3cn(C4CCN(Cc5ccccn5)CC4)c4ccccc34)C(=O)NC2=O)c2ccccc21 [Enzastaurin],0.823 ± 0.11,0.831 ± 0.05,0.789 ± 0.042,0.802 ± 0.037
Cn1c(CCCC(=O)O)nc2cc(N(CCCl)CCCl)ccc21 [bendamustine hydrochloride],0.713 ± 0.012,0.729 ± 0.045,0.784 ± 0.012,0.865 ± 0.056
Cc1c(N)nc([C@H](CC(N)=O)NC[C@H](N)C(N)=O)nc1C(=O)N[C@H](C(=O)N[C@H](C)[C@@H](O)[C@H](C)C(=O)N[C@H](C(=O)NCCc1nc(-c2nc(C(=O)NCCC[S+](C)C)cs2)cs1)[C@@H](C)O)[C@@H](OC1OC(CO)C(O)C(O)C1OC1OC(CO)C(O)C(OC(N)=O)C1O)c1cnc[nH]1 (stereo not given in full) [Bleomycin sulfate],0.821 ± 0.13,0.871 ± 0.061,0.739 ± 0.064,0.84 ± 0.069
NCCCNCCSP(=O)(O)O [Amifostine],0.96 ± 0.16,0.908 ± 0.078,0.964 ± 0.12,0.96 ± 0.078
Cc1ccccc1-n1c(Cn2ncc3c(N)ncnc32)nc2cccc(C)c2c1=O,0.756 ± 0.055,0.787 ± 0.046,0.689 ± 0.12,0.857 ± 0.13
N.N.[Cl][Pt][Cl] [Cisplatin],0.813 ± 0.035,0.812 ± 0.029,0.839 ± 0.099,0.875 ± 0.018
O=P1(NCCCl)OCCCN1CCCl (stereo not given) [Ifosfamide],0.792 ± 0.087,0.806 ± 0.063,0.803 ± 0.16,0.91 ± 0.11
C=C1C[C@@H]2[C@H](CC[C@]3(C)C(=O)CC[C@@H]23)[C@@]2(C)C=CC(=O)C=C12 [Exemestane],0.797 ± 0.073,0.82 ± 0.079,0.839 ± 0.17,0.971 ± 0.086
